The source of these data is PubChem BioAssay (NCI).

“And” between values parts separate entries of the source, which are not always exact repeats. Equal values may be shown once. Compounds without any hit were thinned out: in the full panel of roughly 83,000, 20% have a hit.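 96-well plates, one dose, 48 hours. Percent growth reported; active if below 10.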 The source made the active and inactive calls.

The test system of the test is NCI-H23 lung. Description: NCI-60 one-dose screen, 48 h (100 = growth as untreated, 0 = no growth, -100 = all killed). Conditions: 10 µM unless noted.
Turning to `COc1ccc(/C(C#N)=C/c2ccccn2)cc1`, the growth is 98% (inactive) and 102% (inactive).

Take `O=C1OC2(c3ccccc31)c1ccc(O)c(O)c1Oc1c2ccc(O)c1O`: the growth is 105% (inactive) and 102% (inactive).

Take `CC(=O)Nc1cccc2c1CCCC2`: the growth is 98% (inactive) and 96.3% (inactive).

Consider `CN(C)c1ccc2nc3ccc(N)cc3[n+](-c3ccccc3)c2c1`, for which the growth is 10.4% (inactive) and 20.6% (inactive).

As to `CCN(CC)CCOc1ccc(/C=N/Nc2nc3c([nH]2)c(=O)n(C)c(=O)n3C)cc1`, the growth was 89.8% (inactive) and 103% (inactive).

On to `O=C1CCN(Cc2ccccc2)C(=S)N1`, for which the growth was 117% (inactive) and 100% (inactive).

On to `CC(C)Cc1ccc(C(C)C(=O)NCc2ccc(Cn3c(=O)sn(CCCI)c3=O)cc2)cc1` (stereo not drawn), for which the growth was 92% (inactive) and -78.3% (active).

For `CCc1c(CC(=O)O)c2cc(C)ccc2n1Cc1ccc(Cl)cc1`, the growth was 97.3% (inactive) and 90% (inactive).

With `CNC(=O)c1ccc(C)c(-n2c(C)cc(OCc3ccc(F)cc3F)c(Br)c2=O)c1`, the growth was 66% (inactive) and 74.1% (inactive).

As for `O=[N+]([O-])c1ccc(-n2[nH]nnc2=S)cc1`, the growth was 98.5% (inactive).

As for `COC(=O)/C=C/c1cc(O)c2c(c1)C(C(=O)OC)C(c1ccc(O)c(O)c1)O2` (stereo not drawn), the growth is 30.8% (inactive) and 27.3% (inactive).

Take `COC(=O)c1nc(N)nc(C(=O)OC)c1C(=O)c1ccc(OC)cc1`: the growth is 98.5% (inactive) and 58% (inactive).

Take `COc1cc2c(c(OC)c1OC)-c1ccc(OC)c(=O)cc1[C@@H](NC(C)=O)CC2`: the growth was 24.4% (inactive) and 29.4% (inactive) and 12.6% (inactive).

Take `CN1CCN(c2ccc3nc(-c4c(N)c5c(F)cccc5[nH]c4=O)[nH]c3c2)CC1`: the growth was 27.9% (inactive) and 34.1% (inactive).

For `NC(=S)NN=C1CCC(C2CCCCC2)CC1` (stereo not drawn), the growth was 103% (inactive) and 94.1% (inactive).

`c1ccc2cc(C[n+]3ccn(Cc4ccc5ccccc5n4)c3)ccc2c1`: the growth is -4.2% (active) and 29.2% (inactive).

As for `CN(C)CCC(=O)c1ccc(Cl)cc1`, the growth was 109% (inactive) and 86.8% (inactive).

`Fc1ccccc1Nc1n[nH]c(=S)s1`: the growth is 108% (inactive).

For `CCOc1ccc2cc(-c3nn(CC4CCN(C)CC4)c4ncnc(N)c34)ccc2c1`, the growth was 74.2% (inactive) and 63.5% (inactive).

For `CC[N+](CC)(CC(=O)Nc1c(C)cccc1C)Cc1ccccc1`, the growth is 85.4% (inactive) and 99.4% (inactive).

As for `CC1=CCC2CC1C2(C)C` (stereo not drawn), the growth is 80.7% (inactive) and 93.5% (inactive).

In the case of `CC1(C)[C@@H](OC(=O)CCC(=O)O)CC[C@]2(C)[C@H]3C(=O)C=C4[C@@H]5C[C@@](C)(C(=O)O)CC[C@]5(C)CC[C@@]4(C)[C@]3(C)CC[C@@H]12`, the growth was 105% (inactive) and -34.8% (active).

In the case of `CCC(O)c1ccccc1` (stereo not drawn), the growth is 112% (inactive) and 113% (inactive).

For the compound `CN(Cc1ccccc1)Cc1ccccc1`, the growth is 96.6% (inactive).

In the case of `COc1ccc(-c2ncnc3c2ncn3C/C=C/CCl)cc1`, the growth was 63.6% (inactive) and 80.5% (inactive).

As to `NS(=O)(=O)c1cc2c(cc1Cl)NC(C(Cl)Cl)NS2(=O)=O` (stereo not drawn), the growth was 120% (inactive) and 106% (inactive).

As to `O=Nc1ccc(O)cc1`, the growth is 78.9% (inactive) and 94.9% (inactive).

For the compound `COc1ccc2c(=O)cc(-c3ccccc3)[nH]c2c1`, the growth is 34.4% (inactive) and 16.5% (inactive).

On to `O=CC(O)C(O)C(O)CO` (stereo not drawn), for which the growth is 13.3% (inactive) and 100% (inactive).

Consider `CN(C)c1ccc(/C=C(\C#N)c2ccccc2)cc1`, for which the growth is 29.3% (inactive) and 36.4% (inactive) and 44.1% (inactive).

For the compound `OCCN1CCN(CCO)CC1`, the growth is 95.3% (inactive) and 99.7% (inactive) and 110% (inactive).

Take `CC1=C[C@H]2c3c(c(O)c(O)c4oc5cc(O)cc(O)c5c(=O)c34)[C@H](c3cc(O)c(O)c4oc5cc(O)cc(O)c5c(=O)c34)[C@H]2C(C)(C)C1`: the growth was -5.6% (active) and -52.4% (active).

Regarding `CCOc1ccc2c(S(=O)(=O)O)cccc2c1[N+](=O)[O-]`, the growth was 94.5% (inactive) and 102% (inactive).
